Screening results deposited in PubChem by Broad Institute.
A selection: hits, their analogues and other compounds. The true share with any hit is near 3.1%.
Rtt109 Vps75 = blocks Candida albicans Rtt109/Vps75 acetyltransferase activity | purified Rtt109/Vps75, ThioGlo CoA-SH fluorescence, 4 h | inhibition, % at 34.9 µM | AID 540336 | 0.16% of 330,000 active;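 active = inhibition of at least 50% in every replicate; inconclusive = best replicate reaches 50% inhibition but some replicates fall short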
Target sequence (Q5AAJ8 whole entry, looked up): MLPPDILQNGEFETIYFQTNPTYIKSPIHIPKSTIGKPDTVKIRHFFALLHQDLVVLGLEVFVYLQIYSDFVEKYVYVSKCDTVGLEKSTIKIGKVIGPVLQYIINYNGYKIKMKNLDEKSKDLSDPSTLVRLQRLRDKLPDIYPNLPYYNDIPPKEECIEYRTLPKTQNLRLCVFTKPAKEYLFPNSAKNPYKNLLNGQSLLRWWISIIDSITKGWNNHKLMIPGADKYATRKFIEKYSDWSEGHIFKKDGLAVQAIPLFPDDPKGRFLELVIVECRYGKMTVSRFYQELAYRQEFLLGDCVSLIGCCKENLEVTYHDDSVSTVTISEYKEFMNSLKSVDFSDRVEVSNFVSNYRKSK
C2C12 statin = suppression of simvastatin myotoxicity. C2C12 myotubes + simvastatin, ATP luminescence, 48 h; scaled: DMSO 0, geranylgeraniol control 100. rescue of ATP level, % at 7.49 µM. 0.78% of 330,000 active. AID 602340;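 active = mean ATP rescue above about 67%, or every replicate alone reaching that limit, limit read from the data, passing the limit was not always enough; inconclusive = no clear call, values can overlap the other calls; inactive = mean under the limit and some replicate under it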;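 also: myotubes were challenged with 10 µM simvastatin during compound exposure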
esBAF inh = SWI/SNF esBAF complex inhibition; mouse ES cells, Bmi1-luciferase knock-in reporter, 24 h; 100% = twice the neutral-well signal; reporter increase, % at 12.5 µM; 2% of 350,000 active; AID 602393; in the data active = activation above about 40%; inconclusive = no clear call, values can overlap the other calls;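 also: a rise in the Bmi1 reporter signal indicates esBAF inhibition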
MITF act = MITF TRPM1 promoter activation in melanoma cells | SK-MEL-5 TRPM1-promoter luciferase, 24 h; % of positive control, neutral wells = 0 | AID 588334 | activation, % at 12.5 µM | 0.75% of 300,000 active;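 active = mean activation of at least 80% with every replicate also reaching 80%; inconclusive = mean reaches 80% but some replicate falls short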
Wnt act = activators of Wnt/beta-catenin signaling; Wnt/beta-catenin reporter cell assay, activator, plate reader; activation, % at 9.35 µM; 1.2% of 300,000 active; AID 743398; in the data active = activation above about 30%, passing the limit was not always enough; inconclusive = no clear call, values can overlap the other calls
Ring1 derepress = esBAF inhibition confirmed by Ring1 de-repression; mouse ESC E14, Ring1 mRNA RT-qPCR fold change; shares compounds with esBAF inh; 550 tested, under 10 active; fold change at 33 µM;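 active = Ring1 gene expression raised more than 2-fold over untreated cells in both replicates at either tested dose; inconclusive = only one replicate above 2-fold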;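 also: Ring1 transcript normalised to actin housekeeping signal by TaqMan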
esBAF Fgf4 qPCR = esBAF inhibition confirmed by Fgf4 repression | AID 743177 | 4% of 550 active | mouse ESC E14, Fgf4 mRNA qPCR fold change; active compounds read low | shares compounds with esBAF inh | Fgf4 expression fold change at 33 µM;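 active = Fgf4 expression under 0.8 fold of control in both repeat measurements at one or both tested doses; inconclusive = under 0.8 fold in just a single repeat measurement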;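 also: Fgf4 transcript normalised to actin in duplex TaqMan qPCR; cells exposed to compound for 24 h before lysis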
esBAF Bmi1 qPCR = confirmation of esBAF inhibitors: Bmi1 de-repression in mouse ESCs. 550 tested, under 10 active. fold change at 33 µM. mouse ESE14 ES cells, Bmi1 mRNA qPCR fold; active compounds read high. shares compounds with esBAF inh;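 active = Bmi1 expression fold change above 6 at either tested concentration, seen in replicate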;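 also: higher fold means more Bmi1 de-repression and stronger esBAF inhibition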
A549 cytotox = kills or reduces viability of A549 cells; shares compounds with esBAF inh; A549 cytotoxicity, plate reader; cell viability change % (negative = cytotoxic), % at 25 µM, hits read low; 550 tested, under 10 active; AID 743188; call rule not given here
HepG2 cytotox SP = HepG2 cell cytotoxicity at single point | shares compounds with esBAF inh | plate reader; active compounds read low | activity change, negative = inhibition, % at 25 µM | 4% of 550 active | AID 743189; in the data active = activity change below about -50%
HEK293 tox SP = HEK293 cell cytotoxicity at single point. shares compounds with esBAF inh. activity change, negative = inhibition, % at 25 µM, hits read low. AID 743190. 3% of 550 active. plate reader; in the data active = activity change below about -38%, passing the limit was not always enough
Large screens that a line does not name were inactive (follow-up assays come after a bar, where shown).

Cc1ccc(S(=O)(=O)N[C@@H]2C=C[C@H](CC(=O)NCCN3CCCCC3)O[C@H]2CO)cc1	none (no result: Rtt109 Vps75, MITF act, Wnt act)
CC(=O)n1nc(-c2ccccc2)nc1NCc1ccc(N(C)C)cc1	esBAF inh 59 | Ring1 derepress inactive | esBAF Fgf4 qPCR inactive | esBAF Bmi1 qPCR inactive | A549 cytotox inactive | HepG2 cytotox SP inactive | HEK293 tox SP inactive
CCCc1cc(=O)n2[nH]c(C)nc2n1	none
C[C@@H]1CN([C@H](C)CO)C(=O)c2cccc(NS(=O)(=O)c3ccc(Cl)cc3)c2O[C@H]1CN(C)C	none (no result: Rtt109 Vps75, MITF act, Wnt act)
CN(c1cccc(NC(=O)c2ccc(C(C)(C)C)cc2)c1)S(C)(=O)=O	esBAF inh 73 | Ring1 derepress inactive | esBAF Fgf4 qPCR inactive | esBAF Bmi1 qPCR inactive | A549 cytotox inactive | HepG2 cytotox SP inactive | HEK293 tox SP inactive
c1ccc(-c2nc3c(ccc4ccccc43)[nH]2)nc1	esBAF inh 100 (no result: Wnt act) | Ring1 derepress inactive | esBAF Fgf4 qPCR inactive | esBAF Bmi1 qPCR inactive | A549 cytotox inactive | HepG2 cytotox SP inactive | HEK293 tox SP inactive
COc1ccc(NC(=O)c2cc(-c3cccs3)on2)cc1	esBAF inh 62, MITF act 110, Wnt act inconclusive | Ring1 derepress inactive | esBAF Fgf4 qPCR inconclusive | esBAF Bmi1 qPCR inactive | A549 cytotox inactive | HepG2 cytotox SP inactive | HEK293 tox SP inactive
C[C@H](O)C#Cc1cnc2c(c1)C(=O)N([C@@H](C)CO)C[C@@H](C)[C@H](CN(C)C(=O)c1ccc(F)cc1)O2	none (no result: Rtt109 Vps75, MITF act, Wnt act)
CCc1nc(SCc2ccc(Br)cc2)n[nH]1	C2C12 statin inconclusive, esBAF inh 47 | Ring1 derepress inactive | esBAF Fgf4 qPCR inactive | esBAF Bmi1 qPCR inactive | A549 cytotox inactive | HepG2 cytotox SP inactive | HEK293 tox SP inactive
CN(Cc1cccnc1)C(=O)c1cc(COc2ccc3c(c2)CCCC3)on1	esBAF inh 86 | Ring1 derepress inactive | esBAF Fgf4 qPCR inactive | esBAF Bmi1 qPCR inactive | A549 cytotox inactive | HepG2 cytotox SP inactive | HEK293 tox SP inactive
CC=Cc1ccc2n(c1=O)C[C@@H]1[C@@H](CO)[C@H](C(=O)NCCC)N(CCC(F)(F)F)[C@H]21 (mixture of isomers)	none (no result: Rtt109 Vps75, MITF act, Wnt act)
